Assay results taken from PubChem BioAssay AID1851 (National Center for Advancing Translational Sciences (NCATS), 2009).
Screen size: about 16,000 compounds; about 2,600 (16%) were called active. Roughly 20% stayed inconclusive and do not appear here. Calls follow the shape of the dose curve; as a rule, active = well fitted curve in the direction sought with a large enough effect; inconclusive = small, poorly fitted or top-dose-only effect, or effect the other way; inactive = no such curve, though single readings can be large or run the other way. Not all results are given here.

molecular target: Cytochrome P450 2D6 (Homo sapiens) (UniProt P10635); assay: Cytochrome panel assay with activity outcomes; settings: recombinant CYP, pro-luciferin dealkylation, luminescence, p450-cyp2d6; series mostly up to 57.1 µM
% is scaled to controls: 0 for no effect and ±100 for the full control effect.

Cytochrome P450 2D6 (Homo sapiens), sequence (P10635 whole entry, looked up): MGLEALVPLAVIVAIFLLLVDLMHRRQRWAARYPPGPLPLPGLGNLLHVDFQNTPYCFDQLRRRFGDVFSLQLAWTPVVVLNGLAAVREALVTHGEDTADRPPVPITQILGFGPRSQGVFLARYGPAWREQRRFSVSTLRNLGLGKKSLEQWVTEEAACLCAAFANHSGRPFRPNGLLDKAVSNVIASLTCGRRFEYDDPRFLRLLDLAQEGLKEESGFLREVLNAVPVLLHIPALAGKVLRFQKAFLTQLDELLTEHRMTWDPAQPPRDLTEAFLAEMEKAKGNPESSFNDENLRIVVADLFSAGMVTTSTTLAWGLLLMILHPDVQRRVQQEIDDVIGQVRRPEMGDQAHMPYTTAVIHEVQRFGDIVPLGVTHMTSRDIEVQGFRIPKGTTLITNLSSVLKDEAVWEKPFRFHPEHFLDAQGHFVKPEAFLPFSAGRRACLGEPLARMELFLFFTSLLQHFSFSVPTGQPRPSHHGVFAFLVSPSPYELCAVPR

AC50, active:
CC(C)(C)c1ccc(O)c(CN(Cc2cc(C(C)(C)C)ccc2O)C2CCCCC2)c1 0.501 µM
CCc1c(C)nc2ccc(Br)cc2c1Cl 12.6 µM
Clc1ccc(CC[C@H](Cn2ccnc2)Sc2c(Cl)cccc2Cl)cc1 1.26 µM
Nc1ncc(-c2ccccc2)n1CC1CCCO1 (configuration not stated) 3.55 µM
CC(=O)NCCNc1ncnc2ccc(-c3ccccc3Cl)cc12 15.8 µM
CN(C)CCCN1c2ccc(O)cc2Sc2ccc(Cl)cc21 0.126 µM
Cn1cc([N+](=O)[O-])c(C(=O)Nc2cc(Oc3cccnc3)cc([N+](=O)[O-])c2)n1 12.6 µM
CN1CCc2c(c3ccccc3n2Cc2ccccc2)C1 3.16 µM
CC(=O)NCCNc1nc(-c2ccccc2C)nc2ccccc12 5.01 µM
COc1ccc2c(Cl)c(C(=O)NCCCn3ccnc3)sc2c1Cl 0.631 µM
Oc1ccc(-c2nc(-c3ccc(F)cc3)c(-c3ccncc3)[nH]2)cc1 5.01 µM

AC50, inactive:
O=C(/C=C/c1ccc(Br)cc1)NC1CCCCCC1
O=C(O)CCC(=O)N1CCc2cc(S(=O)(=O)NCc3cccs3)ccc21
O=C(Nc1ccccc1)c1cc(-n2cnnc2)ccc1Cl
COc1ccc(Cc2n[nH]c(=O)c3ccccc23)cc1OC
CC1=C(C(N)=O)C(c2ccccc2)n2nc(-c3ccncc3)nc2N1 (configuration not stated)
Cc1nc2ccccc2c(=O)n1NC(=O)c1ccccc1Cl
CCOc1ccc(OCC)c(NC(=O)C2CCCN(S(=O)(=O)c3cccs3)C2)c1 (configuration not stated)
N=C(N)c1ccccc1
Nc1ncncc1-c1ccc([N+](=O)[O-])cc1
COc1ccc(-n2c(=O)c(CCc3ccccc3)nc3cncnc32)cc1
CCOC(=O)CNS(=O)(=O)c1cc(-c2nn(C)c(=O)c3ccccc23)ccc1C
CCOC(=O)C(C)n1cnc2c(oc3ccccc32)c1=O (configuration not stated)
COC(=O)c1ccccc1NC(=O)c1ccc(Cn2cc(Cl)cn2)o1
CCc1cccc2c3c([nH]c12)[C@@](CC)(CC(=O)O)OCC3
C[C@@H]1c2cccc(O)c2C(O)=C2C(=O)[C@@]3(O)C(O)=C(C(N)=O)C(=O)[C@@H](N(C)C)[C@@H]3[C@@H](O)[C@@H]21
Cc1nc(S(=O)(=O)c2cccc(Cl)c2)nc2c1CCC2
O=C1S/C(=C/c2ccc(N3CCOCC3)o2)C(=O)N1Cc1ccc(F)cc1
CCCn1c(=O)c2[nH]c(C3CCCC3)nc2n(CCC)c1=O
O=C(CN1CCCCC1)Nc1nnc(-c2ccc([N+](=O)[O-])cc2)s1
O=C(O)CP(=O)(O)O
CCn1c(SCC(=O)Nc2ccc3c(c2)OCCO3)nc2c(c1=O)SC(C)C2 (configuration not stated)
CCCCCCCCCCCCCCCC(=O)NC(C)C
COc1ccc(-c2cc(C(F)(F)F)n3nc(C(=O)NCc4ccco4)c(Cl)c3n2)cc1
NCc1ccccc1CC(=O)N[C@@H]1C(=O)N2C(C(=O)O)=C(CSc3nnnn3CC(=O)O)CS[C@@H]12
CN(CCO)c1nc(N)c2c(N)nc3c(c2c1C#N)CC(=O)N3C1CCCC1
CN(C)c1ncc2nc(-c3cccs3)c(=O)n(C[C@H]3CCCO3)c2n1
O=C(NC(N1CCCC1)C(Cl)(Cl)Cl)c1ccccc1 (configuration not stated)
Cc1ccc(C(=O)CSc2nc(C)cc(=O)[nH]2)cc1
CC[C@H](Cc1c(I)cc(I)c(N)c1I)C(=O)O
CCOC(=O)COc1c(OC)cc(Cl)cc1C1Nc2ccccc2C(=O)N1c1ccc(F)cc1 (configuration not stated)
CCCCn1c(SCC(N)=O)nc2ccc(N3CCOCC3)cc2c1=O
O=C(NC(=S)Nc1cccc(Cl)c1N1CCCCC1)c1ccco1
Cc1oc(-c2cccs2)[n+]([O-])c1C
c1ccc(-c2c3ccccc3nc3[nH]c4ccccc4c23)cc1
COc1cccc(Cn2c(=O)c(CCc3ccccc3)nc3cncnc32)c1
CCS(=O)(=O)N1CCC(C(=O)NCCCN2CCCC2)CC1
COCCNC(=O)c1sc2nc(-c3ccccc3)cn2c1C
C[C@@H](C(=O)O)[C@@H]1C[C@@]1(C)[C@@H](NC(=O)OCc1ccccc1)c1ccccc1

activity, negative = inhibition, inactive:
CNc1ncnc2c1ncn2[C@@H]1O[C@H](CO)[C@@H](O)[C@@H]1O 4.56% [at 25.6 µM]
CSc1cccc(NC(=O)OC2CCCCCCCCCCC2)c1 10.7% [at 11.4 µM]
COC(=O)/C=C\CCc1coc(/C=C\CNC(=O)OC)n1 8.58% [at 11.4 µM]
NC(=O)c1csc(-c2ccc(CO)o2)n1 0.271% [at 11.4 µM]
C[C@@H]1CN2[C@H](c3ccc(Br)cc3)[C@H](C)CC[C@H]2C(=O)O1 -10.6% [at 11.4 µM]
C[C@@H](C(=O)O)c1ccc(C(=O)c2cccs2)cc1 -5.01% [at 25.6 µM]
NNC(=O)CNc1cccc(Br)c1 -9.21% [at 11.4 µM]
Cn1c(=O)n2n(c1=O)[C@H]1[C@H](O)[C@H]3O[C@@H]3/C(=N/OC[C@@H](O)COCc3ccco3)[C@@H]1CC2 15.6% [at 11.4 µM]
CCCNC(=O)OC[C@@H]1O[C@H](CCO/N=C(\C)CCN2CCc3nc(-c4ccccc4)c(-c4ccccc4)cc3C2)C=C[C@@H]1Oc1ccc(OC)cc1 -6.26% [at 11.4 µM]
O=C(O)[C@@H]1[C@@H]2C[C@@H]3[C@@H](OC(=O)[C@@H]31)[C@H]2Br 0.593% [at 11.4 µM]
CCCCNN -18.7% [at 11.4 µM]
CC[C@H](CN(C)C)C(=O)c1ccco1 -4.86% [at 11.4 µM]
COc1ccc(C[N+](C)(C)N)cc1OC 0.726% [at 11.4 µM]
